Bioassay records (PubChem BioAssay)
TRPM1 prom inh: inhibitors of MITF-dependent TRPM1 promoter reporter, primary screen, cell-based, SK-MEL-5, single point, luciferase; 330,000 tested, 0.83% active; inhibition, % at 12.5 µM; AID 488899, 2010; SK-MEL-5 TRPM1 promoter luciferase, 24 h;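 active means mean inhibition across replicates of 60% or more, whatever share of single replicates reaches that level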
MITF act: activators of MITF-driven TRPM1 promoter reporter, primary screen, cell-based, SK-MEL-5, luciferase, single point; SK-MEL-5 TRPM1-promoter luciferase, 24 h; % of positive control, neutral wells = 0; activation, % at 12.5 µM; AID 588334, 2011; 300,000 tested, 0.75% active;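 active means mean activation of at least 80% with every replicate also reaching 80%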;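 further: 0% = neutral control wells and 100% = parthenolide positive control wells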
TWEAK-Fn14 inh: inhibitors of TWEAK-Fn14 signaling, primary screen, luciferase reporter cells, uHTS; 360,000 tested, 2% active; TWEAK-stimulated Fn14 reporter cells, luciferase luminescence, 8 h; inhibition, % at 10 µM; in the data active means inhibition above about 50%
LGR2 antag: inhibitors of bursicon-induced LGR2 CRE-luciferase signal, primary screen, cell-based, HEK293, CRE-luciferase reporter, bursicon stimulation; Drosophila bursicon receptor LGR2 (rickets); bursicon-stimulated, 4 h; inhibition, % at 9.99 µM; 380,000 tested, 0.35% active;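 active means drop in luminescence signal, shown as inhibition above about 50% in the replicate tests, limit read from the data, passing the limit was not always enough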;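 further: agonist challenge used bursicon conditioned medium at about half maximal strength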
EBV LMP1 NFkB: EBV LMP1-driven NF-kappaB luciferase reporter inhibitors, primary screen, cell-based, luminescence, single point. LMP1-induced NF-kappaB luciferase reporter cells. inhibition, % at 12.5 µM. AID 504558, 2011. 350,000 tested, 0.69% active; in the data active means inhibition above about 41%;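 further: 0% = neutral control wells and 100% = reference inhibitor control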
TROY NFkB inh: inhibitors of TROY-driven NF-kB signaling, primary screen, Q293 LMP1-TROYcd cells, NF-kB luciferase, uHTS; Q293 LMP1-TROYcd NF-kB luciferase reporter, 4 h; inhibition, % at 10 µM; 360,000 tested, 0.98% active; AID 1347056, 2019;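 active means compounds whose plate-normalised and pattern-corrected inhibition of the luciferase reporter signal at the single screening dose is 50% or more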
The depositor's hits bear a star; ? = inconclusive; nt = not tested or not shown. Shown are actives, neighbours in structure and some others; about 3% of the full set was active somewhere.

SMILES	TRPM1 prom inh	MITF act	TWEAK-Fn14 inh	LGR2 antag	EBV LMP1 NFkB	TROY NFkB inh
NC(=S)N/N=C\c1c2ccccc2cc2ccccc12	-7	7	-21	-14	-55	-19
Cc1cccc(C)c1NC(=O)CNC(=O)C12CC3CC(CC(O)(C3)C1)C2	4	-2	-2	-4	0	11
COc1ccccc1N1CCN(/N=C/c2cccc(Cl)c2)CC1	-97	nt	-18	-77	-20	-61
O=C(C[C@@H]1C[C@@H]2c3cc(NC(=O)C4CCC4)ccc3O[C@@H]2[C@H](CO)O1)NCc1ccccc1	nt	nt	nt	-5	nt	nt
COc1cccc(/C=N/N2CCN(c3ccccc3OC)CC2)c1	-111	108*	-1	nt	-26	-36
COc1ccc(CNCCC(c2ccc(OC(C)C)cc2)c2ccccc2OC)cc1 (stereo unspecified)	44	-42	3	-1	16	-9
CC(C)C1CC(CCNCc2ccc(N(C)C)cc2)(c2ccccc2)CCO1 (stereo unspecified)	73*	-72	13	-19	5	-3
COc1cc(CCC(=O)Nc2ccc(S(=O)(=O)N3CCCC3)cc2)cc(OC)c1OC	11	-12	-6	-20	1	-7
O=C(NC1CCCC1)[C@@H]1[C@@H](CO)[C@@H]2Cn3c(ccc(-c4ccncc4)c3=O)[C@@H]2N1CC1CC1	nt	nt	nt	-5	nt	nt
Fc1ccccc1N=C1NN=C(c2ccccc2)CS1	-41	50	67*	-1	-49	41
COc1ccc(CN2CC3(CCN(S(=O)(=O)c4ccc(C)cc4)CC3)c3c([nH]c4cc(OC)ccc34)[C@H]2CO)cc1	nt	nt	nt	-1	nt	nt
COCC(=O)Nc1ccc2c(c1)OC[C@@H](C)N(Cc1ccncc1)C[C@H](C)[C@@H](OC)CN(C)C2=O	nt	nt	nt	-5	nt	nt
Fc1ccccc1CSc1nnc(-c2ccccc2)o1	-113	103*	6	nt	-27	-44
COc1ccc2nc(NC(=O)CCNC(=O)c3ccco3)sc2c1	-89	110*	-16	-27	-35	-71
CNC[C@H]1Oc2ccc(NC(=O)Nc3ccc4c(c3)OCO4)cc2CC(=O)N([C@H](C)CO)C[C@@H]1C	nt	nt	nt	-20	nt	nt
C=CCn1c(-c2ccccc2)nc(=S)c2c1CC(C)(C)OC2	6	nt	-3	nt	-2	-1
CNC[C@@H]1Oc2ncc(C#CC3(O)CCCC3)cc2C(=O)N([C@H](C)CO)C[C@@H]1C	nt	nt	nt	-3	nt	nt
O=C(Nc1cc(F)ccc1F)N[C@@H]1CC[C@H](CCn2cc(C3CCCC3)nn2)O[C@H]1CO	nt	nt	nt	2	nt	nt
Cc1ccc(-c2ccc3c(c2)O[C@H](CN(C)C)[C@H](C)CN([C@@H](C)CO)S3(=O)=O)cc1	nt	nt	nt	1	nt	nt
CCN=c1scc(-c2ccccc2)n1/N=C/c1ccccn1	-3	8	92*	nt	4	77*
Cc1nn(-c2ccccc2)c(Cl)c1C1C(C#N)=C(N)Oc2n[nH]c(C)c21 (stereo unspecified)	7	-8	0	nt	53*	-11
Cc1ccc2nc(Nc3nc(-c4ccccc4)cc(=O)[nH]3)nc(C)c2c1	37	-36	32	?	-36	nt
Cc1ccc2c(c1)sc1nc(=O)n(-c3ccc(Cl)cc3)c(=O)n12	-33	nt	-33	nt	-17	-71
c1ccc(CNc2ncnc3c2cnn3Cc2ccccc2)cc1	28	-25	7	4	-1	3
Cc1cc(C(=O)Nc2cc(C(C)(C)C)on2)c(C)o1	-88	89*	-21	nt	-25	-43
SMILES	TRPM1 prom inh	MITF act	TWEAK-Fn14 inh	LGR2 antag	EBV LMP1 NFkB	TROY NFkB inh
CC(C)=CCC/C(C)=C/CNC(=O)C[C@H]1C[C@H](C(=O)N2CCOCC2)[C@@]2(C)c3[nH]c4ccc(Cl)cc4c3CCN2C1=O	9	-8	51*	63*	1	51*
COc1cccc(C(=O)O/N=C(\N)c2ccccn2)c1	84*	-85	101*	101*	68*	79*
CCCCNC(=S)Nc1ccc2nc3n(c(=O)c2c1)CCCCC3	-1	1	-32	-11	0	-2
COCC(=O)Nc1ccc2c(c1)C(=O)N(C)C[C@H](OC)[C@H](C)CN(C(=O)NC(C)C)[C@@H](C)CO2	nt	nt	nt	13	nt	nt
Fc1ccc(F)c(C2=NNC(=Nc3ccccc3F)SC2)c1	-49	45	15	8	-130	-36
CCNC(=O)Nc1ccc2c(c1)C(=O)N(C)[C@H]1CC[C@@H](CC(=O)NCC3CC3)O[C@@H]1CO2	nt	nt	nt	14	nt	nt
CO[C@H]1CN(C)C(=O)c2cc(NC(C)=O)ccc2OC[C@@H](C)N(Cc2ccccc2C(=O)O)C[C@H]1C	nt	nt	nt	1	nt	nt
CCOc1ccccc1CNC(=O)C1CCN(c2nnc(C)c3c(C)n(-c4ccc(C)cc4)nc23)CC1	96*	-94	-13	16	-1	-28
C[C@H](CO)N1C[C@H](C)[C@@H](CN(C)S(=O)(=O)c2cn(C)cn2)Oc2ccc(NC(=O)CCCN(C)C)cc2C1=O	nt	nt	nt	9	nt	nt
COc1ccc2c3c([nH]c2c1)[C@@H](CO)N(C(=O)C1CCCC1)CC31CN(Cc2cccc(F)c2)C1	nt	nt	nt	8	nt	nt
CC1(C)c2[nH]c3ccccc3c2C[C@@H]2C(=O)N(Cc3ccccc3Cl)C(=O)N21	8	-8	51*	2	-4	30
COc1ccc(C[C@@H]2OC3(C=CC(=O)C=C3)O[C@H]2Cc2ccc(OC)cc2)cc1	100*	-100	106*	nt	79*	85*
COc1ccc(OC)c(NC(=O)c2cccc(N3C(=O)C4C5C=CC(C6CC56)C4C3=O)c2)c1 (stereo unspecified)	26	-26	53*	-7	1	25
O=C(COC(=O)c1ccc(O)cc1)NCCC1=CCCCC1	6	-7	0	-6	0	10
O=C(O)CSc1nc2c(cnn2-c2ccccc2)c(=O)n1-c1ccc(Br)cc1	-20	20	-9	4	-7	-6
O=C(Nc1ccc(Cl)c(Cl)c1)Nc1ccc(N2CCCC2)c(S(=O)(=O)Nc2ccccc2Cl)c1	73*	-72	68*	29	39	21
CCC(C)[C@@H](NC(=O)OC(C)(C)C)c1nnc(S(=O)(=O)Cc2cccc(C)c2)o1 (stereo partly specified)	71*	-71	40	nt	1	28
Cc1[nH]c(-c2ccc3c(c2)OCO3)nc1C(=O)O	nt	nt	-14	12	-3	-8
CO[C@@H]1CN(C)C(=O)c2ccc(NS(=O)(=O)c3cccc(F)c3)cc2OC[C@@H](C)N(C(=O)Cc2cccnc2)C[C@H]1C	nt	nt	nt	0	nt	nt
O=c1[nH]c2ccc(NCc3ccc(F)cc3)cc2[nH]1	3	nt	-85	-8	-1	-30
Cc1cc(C(=O)COC(=O)c2cccc(NS(C)(=O)=O)c2)c(C)n1CC1CCCO1 (stereo unspecified)	26	-21	92*	27	?	76*
Cn1c(N=Nc2ccccc2)nc2ccccc21	14	-12	79*	nt	2	40
